We go through 8 molecules from PubChem BioAssay (NCI).

Molecules are shown by their SMILES. Compounds without any hit were thinned out: in the full panel of roughly 83,000, 20% have a hit.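 Single-dose data. Exposure time 48 hours. Values below 10 considered active.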 A number with no mark means an inactive call. Active and inactive are the calls of the source.

Assay in all cases: NCI-60 one-dose screen, 48 h (100 = growth as untreated, 0 = no growth, -100 = all killed)
Common to all, as to conditions: 10 µM unless noted

The subject of experiment [1] is HCT-15 colon.
Experiment [2] concerns HT29 colon.
The subject of experiment [3] is SNB-75 CNS.
The subject of experiment [4] is SNB-19 CNS.
Experiment [5] relates to U251 CNS.
For experiment [6], the system named is PC-3 prostate.
The subject of experiment [7] is UACC-62 melanoma.
The subject of experiment [8] is LOX IMVI melanoma.
For experiment [9], the system named is SK-MEL-28 melanoma.
Experiment [10] concerns SK-MEL-2 melanoma.
For experiment [11], the system named is EKVX NSCLC.
The test system of experiment [12] is SN12C renal.
The subject of experiment [13] is UO-31 renal.
Experiment [14] concerns TK-10 renal.
Experiment [15] deals with ACHN renal.
Experiment [16] relates to CAKI-1 renal.
Experiment [17] relates to A498 renal.
The test system of experiment [18] is CCRF-CEM leukemia.
The test system of experiment [19] is MOLT-4 leukemia.
Experiment [20] relates to SK-MEL-5 melanoma.

With `COc1ccc(C(=O)COc2ccc(/C=C3\Oc4ccc5ccccc5c4C3=O)cc2)cc1`, the growth in experiment [1] is 126%; in experiment [2], 111%; in [3], 75.5%; in [4], 85%; in [5] it was 99.5%; in experiment [6], 81%. Moreover, the growth in [7] was 95.9%; in experiment [8], 93.5%; in experiment [9], 105%; in experiment [10] it was 77.9%; in experiment [11], 90.9%; in [12], 91.8%. Moreover, the growth in experiment [13] was -2.22% (active); in experiment [14] it was 142%; in experiment [15], 156%; in experiment [16], 96%; in experiment [17] it was 102%; in experiment [18] it was -21.9% (active). In addition, the growth in [19] is 50.4%.

Consider `COc1ccc(C2=NN(C(C)=O)C(c3c(C)nn(-c4ccccc4)c3N3CCOCC3)C2)cc1` (configuration not stated), for which the growth in experiment [1] was 103%; in experiment [2] it was 101%; in experiment [3] it was 74.4%; in experiment [4] it was 85.8%; in experiment [5], 89.3%; in experiment [6] it was 79.7%. For the same molecule, the growth was 97.6% in [20]; 97.8% in experiment [8]; 108% in [9]; 106% in [10]; 88.2% in experiment [11]; 91.9% in [12]. Moreover, the growth was 77.2% in experiment [13]; 95% in [15]; 91.3% in [17]; 95.4% in [18]; 88% in experiment [19].

As for `Cc1cc2c(cc1C)[n+](Cc1ccc3ccccc3n1)cn2Cc1ccc2ccccc2n1`, the growth in experiment [1] is 66.2%; in experiment [2], -14.5% (active); in [3], -1.25% (active); in experiment [4], 16.4%; in experiment [5], 7.2% (active); in experiment [6], -7.23% (active). The growth is -93.1% (active) in experiment [20]; -56.9% (active) in [8]; 10.2% in [9]; -32% (active) in [10]; 39.6% in [11]; 15.2% in experiment [12]. Moreover, the growth was 53.2% in experiment [13]; 56.5% in experiment [15]; 17.1% in experiment [17]; 15.1% in [18]; 7.97% (active) in experiment [19].

As to `CCCCN=C(N)c1ccc(OCCSCCOc2ccc(C(N)=NCCCC)cc2)cc1`, the growth is 90.5% in experiment [1]; 44% in [2]; 65.7% in experiment [3]; 36.7% in experiment [4]; 34.5% in experiment [5]; 44.4% in [6]. Moreover, the growth was 58.3% in [7]; 58.1% in experiment [8]; 69.6% in experiment [9]; 59.9% in [10]; 36.8% in experiment [11]; 26.3% in experiment [12]. In addition, the growth in experiment [13] was 93.5%; in experiment [15], 87%; in experiment [16], 115%; in [17], 57.4%; in experiment [18] it was 72.1%; in experiment [19] it was 67.8%.

As for `N#Cc1c(NC(=O)c2ccco2)[n+]([O-])c2cc(Cl)c(Cl)cc2[n+]1[O-]`, the growth is 111% in experiment [1]; 103% in [2]; 103% in experiment [3]; 111% in [4]; 102% in [5]; 125% in [6]. Besides, the growth in [20] was 94.8%; in experiment [8], 90.5%; in experiment [9], 104%; in experiment [10], 89.9%; in [11], 82.4%; in [12], 94.1%. The growth is 163% in experiment [14]; 110% in [15]; 134% in [16]; 109% in experiment [17]; 1.53% (active) in experiment [19].

For the molecule `Oc1c(Cl)cc(Cl)c(Cl)c1Cc1c(O)c(Cl)cc(Cl)c1Cl`, the growth in experiment [1] is 11.5%; in [2] it was 13.1%; in [3], 46.9%; in experiment [4] it was 23%; in [5], 15%; in experiment [6], -6.08% (active). Besides, the growth in experiment [20] is -72.7% (active); in experiment [8], 26.2%; in experiment [9], 22.4%; in [10], -39.1% (active); in experiment [11], -4.03% (active); in [12] it was 5.01% (active). For the same molecule, the growth in [13] was -2.22% (active); in [15] it was 18.4%; in experiment [16], -18.3% (active); in [17], -17.3% (active); in experiment [18], 5.78% (active); in experiment [19] it was 11.1%.

Consider `CC[C@@H](c1ccc(O)c(O)c1)[C@@H](CC)c1ccc(O)c(O)c1`, for which the growth in [1] was 58.1%; in experiment [2], 95.4%; in [3], 82.4%; in [4], 97.7%; in experiment [5], 89.9%; in experiment [6], 75.5%. Moreover, the growth in [20] was 91.4%; in experiment [8], 61%; in experiment [9], 87.1%; in experiment [10], 93.6%; in experiment [11], 117%; in [12] it was 99.8%. Further, the growth in experiment [13] was -1.68% (active); in experiment [14], 97%; in [15], 9.03% (active); in experiment [16], 6.55% (active); in experiment [18], 7.86% (active); in [19], 59.9%.

As for `CCSc1nc(-c2cccs2)n2nc(-c3ccco3)cc2n1`, the growth in [1] is 78%; in experiment [2], 88.8%; in experiment [3] it was 84.2%; in [4], 109%; in experiment [5], 91.4%; in experiment [6] it was 99%. The growth in experiment [20] was 86.5%; in experiment [8] it was 92%; in [9] it was 113%; in [10], 105%; in [11], 81.3%; in experiment [12] it was 89.7%. In addition, the growth in experiment [13] is 79.7%; in experiment [15], 94.1%; in [16], 86.3%; in experiment [17], 94.4%; in experiment [18] it was 88.7%; in experiment [19], 115%.
